The text below walks through data of PubChem BioAssay AID1476 (National Center for Advancing Translational Sciences (NCATS), 2009).

Hit rate of the full screen: of about 200,000 compounds, about 4,500 (2.2%) were called active. Not shown: some 12% with an inconclusive outcome. Only a selection was taken, and actives are over-represented in it overall. Values without a mark were called inactive. Calls follow the shape of the dose curve; as a rule, active = well fitted inhibition curve with a large enough effect; inconclusive = small, poorly fitted or top-dose-only effect, or effect the other way; inactive = flat fitted curve, though single readings scatter.
Potency is read from the fitted curve at half-maximal effect.

Sequence of Cruzipain (Trypanosoma cruzi) (P25779 123-467 limits assumed): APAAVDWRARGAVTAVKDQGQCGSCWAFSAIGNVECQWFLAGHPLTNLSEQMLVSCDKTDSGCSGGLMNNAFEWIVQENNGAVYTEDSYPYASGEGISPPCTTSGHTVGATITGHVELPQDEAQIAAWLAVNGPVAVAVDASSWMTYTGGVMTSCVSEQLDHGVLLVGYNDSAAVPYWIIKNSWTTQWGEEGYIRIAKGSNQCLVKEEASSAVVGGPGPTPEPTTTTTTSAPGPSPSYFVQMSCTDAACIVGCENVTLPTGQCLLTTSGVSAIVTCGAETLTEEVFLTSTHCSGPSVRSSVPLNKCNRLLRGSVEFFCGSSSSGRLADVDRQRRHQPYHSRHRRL

This assay has as its target Cruzipain (Trypanosoma cruzi) (UniProt P25779). The assay is described as follows: qHTS Assay for Promiscuous and Specific Inhibitors of Cruzain (without detergent). Also: nearly all actives have a fitted effect of over 40% in size.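 As to max response, negative = inhibition: plate controls were enzyme without inhibitor for no effect and buffer without enzyme for full effect.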 Conditions: purified cruzain, Z-FR-AMC fluorescence, no detergent. A digest of the protocol: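 Detergent-free condition (0.00005% Triton X-100) in acetate buffer pH 5.5 with DTT. 1.5 nM enzyme and compound were pre-mixed 15 min, then 2 uM Z-FR-AMC substrate added; reaction progress from fluorescence change between first and third reads (60 s).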
In the case of `N#Cc1ccc(-c2ccc(F)cc2)nc1Sc1ccccc1`, the max response, negative = inhibition was -27.2%.

Consider `Cc1cc(C)cc(NC(=O)Cn2nc(N3CCN(c4ccccc4)CC3)ccc2=O)c1`, for which the max response, negative = inhibition is -3.11%.

Take `COc1ccc(CN2CCn3ncc(C(=O)Nc4ccc(Cl)cc4Cl)c3C2=O)cc1`: the Potency is 5.01 µM (active).

Take `CCCN(CCC)C(=O)C1CCCN(c2ncnc3c2nc2n3CCCCC2)C1` (centres undefined): the max response, negative = inhibition is 9.35%.

As for `Cc1sc2ncnc(Sc3nc4ccccc4s3)c2c1C`, the max response, negative = inhibition is -16.3%.

Regarding `O=C(COc1ccc2c(C(F)(F)F)cc(=O)oc2c1)Nc1ccc2c(c1)OCCO2`, the Potency is 7.94 µM (active).

With `CN(CC(=O)Nc1ccccc1F)S(=O)(=O)c1ccc2c(c1)c(=O)n(C)c(=O)n2C`, the max response, negative = inhibition is -13.2%.

For the compound `Cc1ccc(C2=NN(C(=O)CSc3nc(N)cc(N)n3)C(c3ccco3)C2)cc1` (centres undefined), the max response, negative = inhibition was 4.32%.

Take `CC(C)=CC(=O)Nc1nnc(-c2ccc(F)cc2)s1`: the Potency was 12.6 µM (active).

Regarding `Cc1ccc(-n2c(SCC(=O)N/N=C/C=C/c3ccccc3[N+](=O)[O-])nc3ccccc3c2=O)cc1`, the Potency is 25.1 µM (active).

In the case of `COc1cccc(Cn2c(SCc3ccc(C(=O)N4CCCCC4)cc3)nc3ccncc32)c1`, the max response, negative = inhibition is 12.2%.

Take `O=C(c1ccc2c(c1)N(Cc1ccc(Cl)cc1)C(=O)c1ccccc1S2(=O)=O)N1CCCCC1`: the max response, negative = inhibition was 0.0442%.

As to `C/C(=N\NC(=O)c1nc(C)cc(C)n1)c1ccccc1`, the max response, negative = inhibition was 4.34%.

For the compound `CCOc1ccc(CNC(=O)c2ccc3c(c2)nnn3C2CCCC2)cc1`, the max response, negative = inhibition is -5.67%.

In the case of `COc1ccccc1-c1noc(CSc2nnc(-c3ccccc3)n2-c2ccc(C)c(C)c2)n1`, the max response, negative = inhibition is -9.67%.

In the case of `CC(C)(C)C1CCC(=NNC(=O)c2ccc(Br)o2)CC1` (centres undefined), the max response, negative = inhibition was 6.4%.

For the compound `CC(C)(C)C1CCC(=NNC(=O)c2cc(-c3ccccc3)n[nH]2)CC1` (centres undefined), the Potency was 12.6 µM (active).

For `Cc1cc(C)c(NC(=O)CSc2nc3nccnc3c(=O)n2CCc2c[nH]c3ccccc23)c(C)c1`, the max response, negative = inhibition was 9.02%.

For the compound `CN1CCN(C2(CNC(=O)COc3ccc(C(C)(C)C)cc3)CCCCC2)CC1`, the max response, negative = inhibition is -0.272%.

Turning to `Cc1ccc2cccc(NC(=O)c3ccc(OC(C)C)cc3)c2n1`, the max response, negative = inhibition was -1.78%.

`O=C(CCn1c(SCC(=O)c2ccccc2)nc2ccccc2c1=O)NCc1ccc(F)cc1`: the max response, negative = inhibition is -24.2%.

Take `O=C(CN1C(=O)/C(=C\c2ccccc2F)SC1=S)Nc1nc2ccccc2s1`: the Potency is 7.94 µM (active).

As for `O=C(CCCN1C(=O)/C(=C\c2ccco2)SC1=S)Nc1cccc2ccccc12`, the max response, negative = inhibition is -12.6%.

Consider `CC(=O)c1ccc(NC(=O)C2CCN(S(=O)(=O)c3c(C)noc3/C=C/c3ccc(C)cc3)CC2)cc1`, for which the max response, negative = inhibition was 9.83%.

Regarding `Cc1noc(/C=C/c2ccco2)c1S(=O)(=O)N1CCC(C(=O)N2CCc3ccccc32)CC1`, the Potency was 15.8 µM (active).

In the case of `CCOCc1nnc(NC(=O)CSc2ccc(C)cc2)s1`, the max response, negative = inhibition was 1.04%.

Take `C/C(=N\NC(=O)CNC(=O)C(c1ccccc1)c1ccccc1)c1ccc(C)cc1`: the Potency was 12.6 µM (active).

On to `O=c1[nH]c2cc(Br)ccc2n2cccc12`, for which the max response, negative = inhibition was 11.1%.

For `COc1ccc(CC(=O)Nc2ccc(-c3nc4ccccc4s3)c(C)c2)cc1`, the max response, negative = inhibition is 7.02%.

As to `Cc1cc(C)c2nc(NC(=O)c3ccc4c(c3)OCO4)sc2c1`, the Potency was 10 µM (active).

Regarding `COc1ccc(C(F)(F)F)cc1NC(=O)c1sc2nc(-c3cccs3)ccc2c1N`, the max response, negative = inhibition is -12.3%.

As for `O=C(Cn1nnc(-c2ccccc2)n1)NCc1ccccc1`, the max response, negative = inhibition was 3.66%.

As for `CC1CCCN(c2csc3ccc(F)cc3c2=O)C1` (centres undefined), the max response, negative = inhibition was 1.1%.

`O=C(CCS(=O)(=O)c1cc(Br)cc2c1N(C(=O)C1CC1)CC2)Nc1ccc(Br)cc1F`: the max response, negative = inhibition is -5.03%.

On to `CCC(CC)C(=O)N1CC(=O)Nc2ccc(Br)cc2C1c1ccccc1` (centres undefined), for which the max response, negative = inhibition is -0.646%.

For the compound `Cc1ccc(CNC(=O)Cn2c(=O)ccc3cc(S(=O)(=O)N4CCCC4)ccc32)cc1`, the max response, negative = inhibition is -9.4%.

Consider `CCCNC(=O)c1ccc(Cn2c(SCC(N)=O)nc3ccccc3c2=O)cc1`, for which the max response, negative = inhibition is -1.8%.

Regarding `O=C(O)COc1c(Cl)cc(Cl)c2cccnc12`, the max response, negative = inhibition was -2.23%.

On to `CCCCCn1c(=O)[nH]c2cc(C(=O)NCCN(C)CCCC)ccc2c1=O`, for which the max response, negative = inhibition was 2.28%.

`Cc1[nH]c2ccccc2c1/C=N\NC(=O)Cn1nnc(-c2ccccc2)n1`: the Potency is 7.94 µM (active).

On to `Cc1ccc(NC(=O)Cc2ccc(NC(=O)N3CCCCc4ccccc43)cc2)cc1`, for which the max response, negative = inhibition was 16.9%.

Regarding `Cc1ccc(CN(C(=O)c2ccccc2[N+](=O)[O-])c2ccccn2)cc1`, the max response, negative = inhibition was -9.11%.

As for `CCn1c(C)c(C)c2cc(C(=O)NCCc3cc(OC)ccc3OC)ccc21`, the max response, negative = inhibition is 3.29%.

On to `COc1ccc(CNC(=O)c2cc3c(=O)[nH]c4ccc(C)cc4c3s2)c(OC)c1`, for which the max response, negative = inhibition is 8.63%.

In the case of `O=C1OC(c2ccc(Cl)cc2)=N/C1=C\c1cccnc1`, the max response, negative = inhibition is -2.62%.

For `Cc1cc(C)c2nc(NC(=O)C3CCCO3)sc2c1` (centres undefined), the max response, negative = inhibition was 0.42%.

`O=C(CCCCn1c(=O)c2ccccc2n(CC(=O)Nc2cccc(C(F)(F)F)c2)c1=O)NCc1ccc2c(c1)OCO2`: the max response, negative = inhibition is 16.7%.

Take `Cc1ccc(CNC(=O)CSC2=Nc3ccccc3C3=NC(C)C(=O)N23)cc1` (centres undefined): the max response, negative = inhibition was -15.8%.

`COc1ccc(/C=C(/CC(=O)Nc2ccc(C)cc2)c2nc3ccccc3s2)cc1`: the Potency was 31.6 µM (active).

Take `CC(Sc1oc(-c2ccco2)nc1S(=O)(=O)c1ccc(Br)cc1)c1ccccc1` (centres undefined): the max response, negative = inhibition is -8.99%.

Take `Cc1ccc(CN2CCCn3nc(C(=O)NCc4ccccc4Cl)cc3C2=O)cc1`: the max response, negative = inhibition was 12.6%.

On to `CCCCCC(=O)Nc1ccc(C(=O)N/N=C/c2ccc([N+](=O)[O-])cc2)cc1`, for which the max response, negative = inhibition was -23.1%.

`COc1ccccc1N1CCN(C(CNC(=O)C(=O)NCc2ccc(C)cc2)c2cccnc2)CC1` (centres undefined): the max response, negative = inhibition was 1.39%.

For `Cc1ccc(NC(=O)CCCn2c(=O)c3cccn3c3ccccc32)cc1Cl`, the max response, negative = inhibition is 8.76%.

In the case of `Cc1cccc(C(=O)NCC(=O)OCC(=O)N2CC3(C)CC2CC(C)(C)C3)c1` (centres undefined), the Potency is 12.6 µM (active).

Consider `CCN(CC(=O)Nc1ccc2c(c1)OCCO2)Cc1cc(=O)oc2cc(C)c(C)cc12`, for which the max response, negative = inhibition was -1.71%.

As to `O=C(Nc1nc2ccccc2s1)c1ccc2c(c1)OCO2`, the max response, negative = inhibition was -5.87%.

With `COc1ccc(/C=N/NC(=O)c2ccccc2)cc1OS(=O)(=O)c1ccccc1`, the max response, negative = inhibition was -2.21%.

Regarding `CCOc1ccc(N(CC)S(=O)(=O)N2CCCC(C(=O)Nc3ccc(C(C)=O)cc3)C2)cc1` (centres undefined), the max response, negative = inhibition is -0.766%.

For `COc1ccc(CCNC(=O)c2cnc3sc(N4CCCCCC4)nn3c2=O)cc1OC`, the max response, negative = inhibition was 2.6%.

Turning to `CC(=O)c1c(Nc2ccccc2)sc(C(=O)c2ccccc2)c1C`, the max response, negative = inhibition is 5.34%.

In the case of `COc1ccc(C(=O)NNS(=O)(=O)c2ccc(C)cc2)cc1`, the max response, negative = inhibition is -9.3%.

For the compound `COc1ccc(S(=O)(=O)c2c(Nc3ccc(C)cc3)sc(C(=O)c3ccc(C)cc3)c2N)cc1`, the Potency was 5.01 µM (active).

For the compound `CO/N=C(/CS(=O)(=O)c1ccc(Br)cc1)c1ccc(OC)cc1`, the max response, negative = inhibition is 0.45%.

Take `COc1cccc(C(=O)c2sc3nc(-c4ccccc4)cc(C(F)(F)F)c3c2N)c1`: the max response, negative = inhibition is -13.2%.

In the case of `COc1ccc(S(=O)(=O)c2c(Nc3cccc(Cl)c3)sc(C(=O)c3ccccc3)c2N)cc1`, the Potency was 3.98 µM (active).

On to `Cc1ccc(-c2nnc(Nc3ccc(OCC(N)=O)cc3)c3ccccc23)cc1S(=O)(=O)NCC1CCCO1` (centres undefined), for which the max response, negative = inhibition is 7.01%.

As for `Cc1ccccc1NC(=O)Cn1c(=O)n(Cc2ccco2)c(=O)c2ccc(C(=O)NC3CCCC3)cc21`, the max response, negative = inhibition was 4.88%.

With `COc1ccc(N2C(=O)NC(NS(=O)(=O)c3ccc(Cl)cc3)(C(F)(F)F)C2=O)cc1` (centres undefined), the max response, negative = inhibition is -4.66%.

`CC(C)C12CN3CC(C(C)C)(CN(C1)C3c1ccc(OCc3ccccc3)cc1)C2=O` (centres undefined): the max response, negative = inhibition was 10.1%.

Take `Cc1ccc(-c2cc(C(=O)Oc3ccccc3Cl)no2)cc1C`: the max response, negative = inhibition is 0.973%.

For the compound `COc1ccc(-c2nn(-c3ccccc3)cc2/C=N/Nc2ccccn2)cc1OC`, the max response, negative = inhibition is 18.4%.

With `Cc1nnc(SCC(=O)N/N=C/c2cn(-c3ccccc3)nc2-c2ccc(F)cc2)n1-c1ccccc1`, the max response, negative = inhibition is -3.1%.

For `Cc1ccc(-c2nn(-c3ccccc3)cc2/C=N/NC(=O)c2ccc3c(c2)OCO3)cc1`, the Potency was 25.1 µM (active).

Take `COc1ccccc1CNC(=O)CCn1c(=O)c2ccccc2n(CC(=O)Nc2ccc(Br)cc2F)c1=O`: the max response, negative = inhibition is -7.67%.

For the compound `COc1ccccc1-c1cc(C(F)(F)F)nc(S(=O)(=O)CCCC(=O)Nc2cc(C)ccc2O)n1`, the max response, negative = inhibition was -0.825%.

Consider `Cc1ccccc1NC(=O)Cn1c(=O)n(CCc2ccccc2)c(=O)c2ccccc21`, for which the max response, negative = inhibition was -10.6%.

Consider `Cc1ccc(S(=O)(=O)c2nc(-c3cccs3)oc2N2CCCCC2)cc1`, for which the max response, negative = inhibition is 3.47%.

For the compound `CN(C(=O)CSc1nc(C2CC2)nc2ccccc12)c1nc(-c2ccccc2)cs1`, the Potency was 3.16 µM (active).

On to `O=C(CSc1nc(C2CC2)nc2ccccc12)Nc1ccc2c(c1)OCCO2`, for which the max response, negative = inhibition was 2.26%.

For the compound `COC(=O)CSc1nc(C2CC2)nc2ccccc12`, the max response, negative = inhibition is -5.14%.

Regarding `CCOC(=O)c1c(SCC(=O)Nc2cccc(C)c2C)nc(=O)[nH]c1C`, the max response, negative = inhibition is 4.55%.

Consider `CCOc1ccc(Nc2nc3c(S(=O)(=O)c4cccc(Cl)c4)nnn3c3ccsc23)cc1`, for which the max response, negative = inhibition is 3.27%.

Take `CCOC(=O)c1c(NC(=O)/C=C/c2ccc(OC)cc2)sc2c1CCC(C)C2` (centres undefined): the max response, negative = inhibition is -18.7%.

For `COC(=O)c1c(NC(=O)CN2CCN(S(=O)(=O)c3ccccc3[N+](=O)[O-])CC2)sc2c1CCC(C)C2` (centres undefined), the Potency is 10 µM (active).

Consider `Cc1c(Br)c([N+](=O)[O-])nn1CC(=O)Nc1sc2c(c1C(=O)OC(C)C)CCC(C)C2` (centres undefined), for which the Potency is 15.8 µM (active).

Turning to `Cc1cccc(OCCCC(=O)Nc2sc3c(c2C(N)=O)CCC(C)C3)c1` (centres undefined), the max response, negative = inhibition is 14.1%.

In the case of `CCOc1ccc(NC(=O)c2c(NC(=O)Cc3ccccc3)sc3c2CCC(C)C3)cc1` (centres undefined), the max response, negative = inhibition was 1.97%.

Regarding `COC(=O)c1c(NC(=O)CCCOc2ccccc2)sc2c1CCC(C)C2` (centres undefined), the max response, negative = inhibition was 0.0824%.
